Test results as given in PubChem BioAssay (NCI).
The panel holds about 83,000 compounds, 20% with a hit somewhere; the sample as a whole holds those more often.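 Percent growth is the endpoint: 0 to 100 indicates growth inhibition (40 means 60% inhibition), 0 means no net growth, and negative values indicate cell death.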 Active and inactive are the calls of the source. The calls were made as follows: active = growth percent below 10; inactive = the rest.

Columns and labels:
Test in all cases: NCI-60 one-dose screen, 48 h (100 = growth as untreated, 0 = no growth, -100 = all killed)
Conditions in all cases: 10 µM unless noted
SK-MEL-2 melanoma = test system: SK-MEL-2 melanoma
EKVX NSCLC = test system: EKVX NSCLC
SN12C renal = test system: SN12C renal
UO-31 renal = test system: UO-31 renal
TK-10 renal = test system: TK-10 renal
ACHN renal = test system: ACHN renal
CAKI-1 renal = test system: CAKI-1 renal
A498 renal = test system: A498 renal
CCRF-CEM leukemia = test system: CCRF-CEM leukemia
MOLT-4 leukemia = test system: MOLT-4 leukemia
SR leukemia = test system: SR leukemia
RPMI-8226 leukemia = test system: RPMI-8226 leukemia
OVCAR-8 ovarian = test system: OVCAR-8 ovarian
OVCAR-5 ovarian = test system: OVCAR-5 ovarian
OVCAR-4 ovarian = test system: OVCAR-4 ovarian
SK-OV-3 ovarian = test system: SK-OV-3 ovarian
IGROV1 ovarian = test system: IGROV1 ovarian
OVCAR-3 ovarian = test system: OVCAR-3 ovarian
HS 578T breast = test system: HS 578T breast
NCI/ADR-RES ovarian = test system: NCI/ADR-RES ovarian

Measured: growth

CCN(CC)CCCC(C)Nc1c2c(nc3ccc(OC)cc13)CCCC2 (configuration not stated)
inactive: SK-MEL-2 melanoma 128% | EKVX NSCLC 91.2% | SN12C renal 84.4% | UO-31 renal 76.6% | TK-10 renal 111% | ACHN renal 96.4% | CAKI-1 renal 93.7% | A498 renal 73.5% | CCRF-CEM leukemia 95.5% | MOLT-4 leukemia 94.7% | SR leukemia 93.6% | RPMI-8226 leukemia 100% | OVCAR-8 ovarian 105% | OVCAR-5 ovarian 90.2% | OVCAR-4 ovarian 103% | SK-OV-3 ovarian 119% | IGROV1 ovarian 98.1% | OVCAR-3 ovarian 102% | HS 578T breast 93.5% | NCI/ADR-RES ovarian 96.8%

COc1cc(/C=C/C(=O)c2ccc(Nc3ncnc4ccccc34)cc2)cc(OC)c1
active: SR leukemia 0.253% | RPMI-8226 leukemia 2.26%
inactive: SK-MEL-2 melanoma 112% | EKVX NSCLC 79.3% | SN12C renal 71.3% | UO-31 renal 51.2% | TK-10 renal 79.1% | ACHN renal 76.8% | CAKI-1 renal 69.3% | A498 renal 85.9% | CCRF-CEM leukemia 20.6% | MOLT-4 leukemia 19.1% | OVCAR-8 ovarian 57.5% | OVCAR-5 ovarian 101% | OVCAR-4 ovarian 79.8% | SK-OV-3 ovarian 128% | IGROV1 ovarian 60.2% | OVCAR-3 ovarian 36.4% | HS 578T breast 82.4% | NCI/ADR-RES ovarian 73.6%

CC(C)Cc1ccc(C(C)C(=O)NCc2ccc(Cn3c(=O)sn(-c4ccc(Cl)cc4)c3=O)cc2)cc1 (configuration not stated)
inactive: SK-MEL-2 melanoma 107% | EKVX NSCLC 82.6% | SN12C renal 84.1% | UO-31 renal 65.4% | TK-10 renal 74.2% | ACHN renal 56.5% | CAKI-1 renal 74.7% | A498 renal 95% | CCRF-CEM leukemia 96.2% | MOLT-4 leukemia 85.7% | SR leukemia 72.2% | RPMI-8226 leukemia 83.9% | OVCAR-8 ovarian 79.5% | OVCAR-5 ovarian 89.3% | OVCAR-4 ovarian 47.4% | SK-OV-3 ovarian 92% | IGROV1 ovarian 92.2% | OVCAR-3 ovarian 91.5% | HS 578T breast 71.8%

Clc1ccc(C2CC(c3cccc(Nc4ccncc4)c3)=NN2c2ccccc2)cc1 (configuration not stated)
inactive: SK-MEL-2 melanoma 83.7% | EKVX NSCLC 89.8% | SN12C renal 76.6% | UO-31 renal 63.2% | TK-10 renal 57.4% | ACHN renal 78.1% | CAKI-1 renal 52.6% | A498 renal 84% | CCRF-CEM leukemia 36.7% | OVCAR-5 ovarian 82.6% | OVCAR-4 ovarian 45.5% | SK-OV-3 ovarian 81.4% | IGROV1 ovarian 25.9% | OVCAR-3 ovarian 64.4% | HS 578T breast 83.9% | NCI/ADR-RES ovarian 78.8%
active: MOLT-4 leukemia -6.03% | SR leukemia 2.19% | RPMI-8226 leukemia 1.08% | OVCAR-8 ovarian -7.33%

COc1cc(OC)c(/C=C/C(=O)c2ccc(Nc3ncnc4ccccc34)cc2)c(OC)c1
inactive: SN12C renal 25.3% | ACHN renal 22.8% | CAKI-1 renal 17.8% | MOLT-4 leukemia 12.7% | RPMI-8226 leukemia 12.2% | IGROV1 ovarian 19.3%
active: SK-MEL-2 melanoma 7.01% | EKVX NSCLC 2.86% | UO-31 renal -15.8% | TK-10 renal -17.9% | A498 renal -26.4% | CCRF-CEM leukemia 1.37% | SR leukemia 1.91% | OVCAR-8 ovarian -44% | OVCAR-5 ovarian 8.12% | OVCAR-4 ovarian 6.46% | SK-OV-3 ovarian -42.4% | OVCAR-3 ovarian -67.8% | HS 578T breast -13.2% | NCI/ADR-RES ovarian -17.2%

CN1CCN(c2cnc(C(=O)Nc3cc(F)cc4cccnc34)cn2)CC1
inactive: SK-MEL-2 melanoma 94.8% | EKVX NSCLC 45.5% | SN12C renal 62.2% | UO-31 renal 43% | TK-10 renal 69.3% | ACHN renal 26.5% | CAKI-1 renal 57.3% | A498 renal 75.7% | CCRF-CEM leukemia 35.6% | MOLT-4 leukemia 23.5% | SR leukemia 24.5% | RPMI-8226 leukemia 49.2% | OVCAR-8 ovarian 63.8% | OVCAR-5 ovarian 62.7% | SK-OV-3 ovarian 96.9% | HS 578T breast 69.2% | NCI/ADR-RES ovarian 56.5%
active: OVCAR-4 ovarian 8.94% | IGROV1 ovarian 8.45% | OVCAR-3 ovarian 9.25%

Cc1cc(NC(=O)c2cnc(N3CCN(CCOCCOCCOCCOCCC(=O)N[C@H](C(=O)N4C[C@H](O)C[C@H]4C(=O)N[C@@H](C)c4ccc(-c5scnc5C)cc4)C(C)(C)C)CC3)cn2)c2ncccc2c1
inactive: EKVX NSCLC 60% | UO-31 renal 75.8% | TK-10 renal 69.3% | ACHN renal 37.9% | CAKI-1 renal 42.9% | A498 renal 78.6% | OVCAR-8 ovarian 20.7% | OVCAR-5 ovarian 80.4% | OVCAR-4 ovarian 14.7% | SK-OV-3 ovarian 63.9%
active: SK-MEL-2 melanoma -17.8% | SN12C renal -2.01% | CCRF-CEM leukemia -1.88% | MOLT-4 leukemia 1.53% | SR leukemia 7.46% | RPMI-8226 leukemia -26.5% | IGROV1 ovarian -37.8% | OVCAR-3 ovarian -30.8% | HS 578T breast 6.9%

O=C(CNCCO)Nc1ccc2ncnc(Nc3ccc(OCc4cccc(F)c4)c(Cl)c3)c2c1
inactive: SK-MEL-2 melanoma 98.2% | EKVX NSCLC 42.6% | SN12C renal 51.6% | UO-31 renal 50.1% | TK-10 renal 56% | ACHN renal 38% | CAKI-1 renal 63.3% | A498 renal 69% | CCRF-CEM leukemia 80.4% | MOLT-4 leukemia 78.5% | SR leukemia 12.9% | RPMI-8226 leukemia 88.2% | OVCAR-8 ovarian 80.4% | OVCAR-5 ovarian 85.5% | OVCAR-4 ovarian 93.8% | SK-OV-3 ovarian 16.4% | IGROV1 ovarian 33.6% | OVCAR-3 ovarian 72.7% | HS 578T breast 103% | NCI/ADR-RES ovarian 90.1%

C[C@]12CCc3nc(Nc4cccc(O)c4)sc3C1=CC[C@@H]1[C@@H]2CC[C@]2(C)/C(=N\NC(N)=S)CC[C@@H]12
active: UO-31 renal -37.1% | ACHN renal -54.1% | CCRF-CEM leukemia 1.64% | MOLT-4 leukemia 5.41% | SR leukemia 8.77% | RPMI-8226 leukemia -22.2% | IGROV1 ovarian -35.5% | OVCAR-3 ovarian -54% | HS 578T breast -0.0546%
inactive: SK-MEL-2 melanoma 40.8% | EKVX NSCLC 65.9% | SN12C renal 30.7% | TK-10 renal 20.1% | CAKI-1 renal 36.4% | A498 renal 97.5% | OVCAR-8 ovarian 30.5% | OVCAR-5 ovarian 58.8% | OVCAR-4 ovarian 39% | SK-OV-3 ovarian 29.9% | NCI/ADR-RES ovarian 47.8%

COc1ccc(C2CC(c3cccc(Nc4ccncc4)c3)=NN2c2ccc(Cl)cc2)cc1 (configuration not stated)
inactive: SK-MEL-2 melanoma 80.4% | EKVX NSCLC 83.8% | SN12C renal 63.7% | UO-31 renal 47.6% | TK-10 renal 59.1% | ACHN renal 46.7% | CAKI-1 renal 24.5% | A498 renal 70.1% | OVCAR-5 ovarian 74.1% | OVCAR-4 ovarian 37.7% | SK-OV-3 ovarian 63.9% | IGROV1 ovarian 23% | OVCAR-3 ovarian 39.6% | HS 578T breast 60.7%
active: CCRF-CEM leukemia 4.44% | MOLT-4 leukemia -7.16% | SR leukemia 1.94% | RPMI-8226 leukemia 0.0835% | OVCAR-8 ovarian -23.4%

Cc1nc2sc(C(=O)Nc3ccccc3)c(N)c2cc1C(=O)c1ccc(C(F)(F)F)cc1
active: A498 renal 5.8%
inactive: SK-MEL-2 melanoma 101% | EKVX NSCLC 79.3% | SN12C renal 99.6% | UO-31 renal 90.7% | TK-10 renal 104% | ACHN renal 80% | CAKI-1 renal 83.6% | CCRF-CEM leukemia 102% | MOLT-4 leukemia 108% | SR leukemia 81.9% | RPMI-8226 leukemia 102% | OVCAR-8 ovarian 101% | OVCAR-5 ovarian 97.9% | OVCAR-4 ovarian 87.3% | SK-OV-3 ovarian 69.3% | IGROV1 ovarian 101% | OVCAR-3 ovarian 110% | HS 578T breast 85.6% | NCI/ADR-RES ovarian 99%

O=C1CCCCCCCCC(O)C(O)CCCC(c2cccs2)O1 (configuration not stated)
active: SR leukemia -12.3%
inactive: SK-MEL-2 melanoma 120% | EKVX NSCLC 82.2% | SN12C renal 106% | UO-31 renal 75.2% | TK-10 renal 115% | ACHN renal 94.8% | CAKI-1 renal 93.9% | A498 renal 102% | CCRF-CEM leukemia 47.4% | MOLT-4 leukemia 31% | RPMI-8226 leukemia 87.1% | OVCAR-8 ovarian 99% | OVCAR-5 ovarian 95.3% | OVCAR-4 ovarian 78.8% | SK-OV-3 ovarian 82.1% | IGROV1 ovarian 97.8% | OVCAR-3 ovarian 102% | HS 578T breast 103% | NCI/ADR-RES ovarian 91.1%

CC(=O)OCC(=O)[C@@]1(O)CC[C@H]2[C@@H]3CC(=C(Br)Br)C4=CC(=O)CC[C@]4(C)[C@H]3C(=O)C[C@@]21C
inactive: SK-MEL-2 melanoma 78.7% | EKVX NSCLC 90.1% | SN12C renal 93.6% | UO-31 renal 68.3% | TK-10 renal 91.2% | ACHN renal 94.1% | CAKI-1 renal 81.7% | A498 renal 79.5% | CCRF-CEM leukemia 83.3% | MOLT-4 leukemia 93.1% | SR leukemia 115% | RPMI-8226 leukemia 87% | OVCAR-8 ovarian 92.9% | OVCAR-5 ovarian 102% | OVCAR-4 ovarian 96.1% | SK-OV-3 ovarian 72.9% | IGROV1 ovarian 96% | OVCAR-3 ovarian 98.6% | HS 578T breast 90.8% | NCI/ADR-RES ovarian 89.5%

CC1(C)[C@H](O)CC[C@]2(C)[C@@H]1CC[C@@]13C[C@@H](CC[C@H]12)[C@@](O)(CO)C3
inactive: SK-MEL-2 melanoma 106% | EKVX NSCLC 104% | SN12C renal 103% | UO-31 renal 93.6% | TK-10 renal 108% | ACHN renal 106% | CAKI-1 renal 97.8% | A498 renal 96.9% | CCRF-CEM leukemia 106% | MOLT-4 leukemia 108% | SR leukemia 103% | RPMI-8226 leukemia 108% | OVCAR-8 ovarian 110% | OVCAR-5 ovarian 106% | OVCAR-4 ovarian 117% | SK-OV-3 ovarian 109% | IGROV1 ovarian 113% | OVCAR-3 ovarian 112% | HS 578T breast 97.9% | NCI/ADR-RES ovarian 106%

COc1ccc(-c2nc(N/N=C/c3cccc(O)c3)nc(N3CCOCC3)c2C#N)cc1
active: SR leukemia -20.3%
inactive: SK-MEL-2 melanoma 85.6% | EKVX NSCLC 88.7% | SN12C renal 78.3% | UO-31 renal 34.4% | TK-10 renal 88.4% | ACHN renal 57.8% | CAKI-1 renal 77% | A498 renal 85.7% | CCRF-CEM leukemia 26.3% | MOLT-4 leukemia 39.8% | RPMI-8226 leukemia 32.1% | OVCAR-8 ovarian 68.8% | OVCAR-5 ovarian 117% | OVCAR-4 ovarian 89.3% | SK-OV-3 ovarian 104% | IGROV1 ovarian 71.2% | OVCAR-3 ovarian 75.8% | HS 578T breast 69.3% | NCI/ADR-RES ovarian 74.8%
